The target in one assay is PUM1 PUF domain R1-RRT (Homo sapiens, UniProt Q14671 828-1176, S863R;Q867T). Briefly: yeast three-hybrid, YBZ-1, SC-Leu-His + 0.5 mM 3-AT, 4 days. As to conditions: tags: N-Gal4 AD-HA kept; label: inside an RPR1-promoter hybrid RNA with tandem MS2 sites; ssRNA. The essentials:
(§1)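 A centromeric plasmid in strain YBZ-1 co-expressed Pumilio-1 PUF domain libraries, randomized at the three base-contacting residues of each repeat, with matching RNA elements; the strain carries a LexA–MS2 coat fusion and a HIS3 reporter. After four days on SC-Leu (input) or SC-Leu-His + 0.5 mM 3-AT (selection), the repeat regions were PCR-amplified and Illumina-sequenced. The interaction score is the log change in variant frequency from input to selection, using log2 and a pseudocount of 1 where absent.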
Chain of PUM1 PUF domain R1-RRT (Q14671 828-1176 S863R/Q867T): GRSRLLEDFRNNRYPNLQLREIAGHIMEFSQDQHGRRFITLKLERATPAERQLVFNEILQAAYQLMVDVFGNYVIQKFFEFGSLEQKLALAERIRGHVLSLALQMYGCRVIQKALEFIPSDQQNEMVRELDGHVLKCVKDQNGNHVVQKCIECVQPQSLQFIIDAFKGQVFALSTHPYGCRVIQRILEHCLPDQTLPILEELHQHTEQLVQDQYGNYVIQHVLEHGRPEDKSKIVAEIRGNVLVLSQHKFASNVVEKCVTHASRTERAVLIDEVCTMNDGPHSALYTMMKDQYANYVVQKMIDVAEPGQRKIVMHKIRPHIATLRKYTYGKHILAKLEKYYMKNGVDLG
Consider “GGCUAGAACUAGUGGAUCCCCCGGCGCCCGGCGGCUCGAGCCCGGGUAAGUGUAAAUGGUCUGCAUGCCGCCGGGCGCCAUGCCUGCAGGUCGACUCUAGAAAACAUG”, for which the binding signal was 1.65 log2 enrichment (interaction score).

For the sequence “GGCUAGAACUAGUGGAUCCCCCGGCGCCCGGCGGCUCGAGCCCGGGUAAGUGUAAAUUGUCUGCAUGCCGCCGGGCGCCAUGCCUGCAGGUCGACUCUAGAAAACAUG”, the binding signal is 4.21 log2 enrichment (interaction score).

For “GGCUAGAACUAGUGGAUCCCCCGGCGCCCGGCGGCUCGAGCCCGGGUAAGUGUAAAUCGUCUGCAUGCCGCCGGGCGCCAUGCCUGCAGGUCGACUCUAGAAAACAUG”, the binding signal is 4.11 log2 enrichment (interaction score).

For another assay, the target named is PUM1 PUF domain R5-YRR (Homo sapiens, UniProt Q14671 828-1176, C1007Y;Q1011R). The description is as above. As to conditions: tags: N-Gal4 AD-HA kept; label: inside an RPR1-promoter hybrid RNA with tandem MS2 sites; ssRNA. In a few lines:
as §1
Turning to “GGCUAGAACUAGUGGAUCCCCCGGCGCCCGGCGGCUCGAGCCCGGGUAAGUGUAAAUAGUCUGCAUGCCGCCGGGCGCCAUGCCUGCAGGUCGACUCUAGAAAACAUG”, the binding signal was 1.76 log2 enrichment (interaction score).

For “GGCUAGAACUAGUGGAUCCCCCGGCGCCCGGCGGCUCGAGCCCGGGUAAGUGUCAAUAGUCUGCAUGCCGCCGGGCGCCAUGCCUGCAGGUCGACUCUAGAAAACAUG”, the binding signal was 3.31 log2 enrichment (interaction score).

In the case of “GGCUAGAACUAGUGGAUCCCCCGGCGCCCGGCGGCUCGAGCCCGGGUAAGUGUUAAUAGUCUGCAUGCCGCCGGGCGCCAUGCCUGCAGGUCGACUCUAGAAAACAUG”, the binding signal is 1.61 log2 enrichment (interaction score).

For the origin of these results see PMC8384837, “Expanding the binding specificity for RNA recognition by a PUF domain”.
